This note sets out measurements from PubChem BioAssay (Tox21).

SMILES strings stand for the structures. Where “and” joins values, the source holds several entries; their conditions need not be identical. Equal values may be shown once. Inconclusive results are not listed. Calls of active or inactive are those of the source. Unless noted, calls follow the shape of the dose curve; as a rule, active = well fitted curve in the direction sought with a large enough effect in the repeat runs; inconclusive = weak or mixed curves; inactive = no such curve, though single readings can be large; an effect the other way counts as inactive or inconclusive.

Assay [1] is described as follows: A CellTox Green Cytotoxicity Assay to monitor cytotoxicity in HEK293 cells - 32 hour (AID 1224881). Also: nearly all actives have a fitted effect of over 40% in size. The gist of the method:
(§1)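 Homogeneous no-lysis format: HEK293 cell suspension mixed with CellTox Green reagent, seeded, incubated 5 h at 37 C/5% CO2, then dosed by pintool with compound in DMSO.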

Assay [2] is described as follows: A CellTox Green Cytotoxicity Assay to monitor cytotoxicity in HepG2 cells - 0 hour (AID 1224882). Also: nearly all actives have a fitted effect of over 35% in size. Summed up:
(§2)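 Fluorescent DNA-binding dye, 600 HepG2 cells/well, 5 h preincubation then compound in DMSO; same plates read at 0–40 h, 37 C.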

Assay [3] can be described thus: A CellTox Green Cytotoxicity Assay to monitor cytotoxicity in HepG2 cells - 32 hour (AID 1224883). Also: nearly all actives have a fitted effect of over 50% in size. Summed up: as §2
Assay [4] in a line: qHTS RealTime-Glo MT Cell Viability Assay in HepG2 cells - 16 hour (AID 1224885). Also: nearly all actives have a fitted effect of over 50% in size. The gist of the method: (§3)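 Cells + NanoLuc/prosubstrate dispensed (600 cells/well) → 5 h at 37 C/5% CO2 → compounds in DMSO transferred → 40 h incubation at 37 C, luminescence read at 0, 8, 16, 24, 32, 40 h.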
Background: qHTS replaces the single test concentration by a dilution series.

The nature of assay [5]: qHTS RealTime-Glo MT Cell Viability Assay in HEK293 cells - 24 hour (AID 1224886). Also: nearly all actives have a fitted effect of over 50% in size. Also: potency is read from the fitted curve at half-maximal effect. The gist of the method:
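Tox21 10K qHTS, HEK293, 600 cells/well, RealTime-Glo reagent co-dispensed with cells; 5 h preincubation, compound by pintool, 37 C, luminescence at 0–40 h.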

A short description of assay [6]: A CellTox Green Cytotoxicity Assay to monitor cytotoxicity in HEK293 cells - 16 hour (AID 1224888). Also: nearly all actives have a fitted effect of over 35% in size. The gist of the method: as §1
Assay [7] can be described thus: qHTS RealTime-Glo MT Cell Viability Assay in HepG2 cells - 0 hour (AID 1224889). Also: nearly all actives have a fitted effect of over 50% in size. The gist of the method:
as §3

Assay [8] in a line: A CellTox Green Cytotoxicity Assay to monitor cytotoxicity in HepG2 cells - 8 hour (AID 1224890). Also: nearly all actives have a fitted effect of over 45% in size. Summed up:
as §2

Assay [9] is described as follows: qHTS assay to identify small molecule antagonists of the estrogen receptor alpha (ER-alpha) signaling pathway using the BG1 cell line in the presence of 0.1 nM 17-beta-estradiol - cell viability counter screen (AID 1259241). Also: nearly all actives have a fitted effect of over 40% in size. Summed up: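 VM7Luc4E2 cells (endogenous full-length ER-alpha, 4xERE-luciferase), cultured 5 days in charcoal-stripped serum, exposed to compounds with 0.1 nM 17beta-estradiol (final) for 22 hr at 37C. Viability read in same wells as live-cell protease fluorescence after 30 min.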

Assay [10] is described as follows: qHTS assay to identify small molecule antagonists of the androgen receptor (AR) signaling pathway using the MDA cell line in the presence of 0.5 nM R1881 - cell viability counter screen (AID 1259242). Also: nearly all actives have a fitted effect of over 45% in size. Summed up:
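Human breast carcinoma MDA-kb2 cells, cultured without CO2, receive compounds alongside 0.5 nM (final) R1881 agonist. After 16 hr at 37C, viability is taken as live-cell protease signal.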

Assay [11] concerns the target Estrogen receptor (Homo sapiens) (UniProt P03372). Briefly: qHTS assay to identify small molecule antagonists of the estrogen receptor alpha (ER-alpha) signaling pathway using the BG1 cell line in the presence of 0.1 nM 17-beta-estradiol (AID 1259244). Also: nearly all actives have a fitted effect of over 50% in size. The gist of the method: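 Seeding of stripped-serum-adapted VM7Luc4E2 cells, 24 h attachment, compound transfer, then 0.1 nM final 17beta-estradiol; after 22 h incubation, ONE-Glo reagent and luminescence reading.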

Assay [12] in a line: qHTS assay to identify small molecule HDAC inhibitors (AID 1259364). Also: potency is read from the fitted curve at half-maximal effect.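 Also: wild-type HCT-116 cells with endogenous class I/II HDAC activity; nearly all actives have a fitted effect of over 45% in size.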 The gist of the method: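 After a 2 hr compound incubation (37C, 5% CO2), HCT-116 cells seeded at 1,500/well the day before received HDAC-Glo reagent; signal read as luminescence after 30 min at room temperature.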
Assay [13] is described as follows: qHTS assay to identify small molecule HDAC inhibitors - cell viability counter screen (AID 1259365). Summed up: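 Wild-type HCT-116 cells, 1,500/well, cultured overnight, then compound-treated 2 h at 37 C. Viability measured as ATP luminescence with CellTiter-Glo after 30 min at room temperature.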
Assay [14] in a line: qHTS assay to identify small molecule agonists of the sonic hedgehog signaling (Shh) pathway - cell viability counter screen (AID 1259366). Also: nearly all actives have a fitted effect of over 50% in size. The gist of the method: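 NIH/3T3-derived Gli1-Luc reporter cells, 2,000 per well, received compound after 4 h and were treated about 23 h at 37C. Viability measured in the same wells by CellTiter-Fluor fluorescence after 1 h.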
Assay [15] can be described thus: qHTS assay to identify small molecule antagonists of the sonic hedgehog signaling (Shh) pathway - cell viability counter screen (AID 1259367). Also: nearly all actives have a fitted effect of over 55% in size. The gist of the method: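 Fluorescence read-out (CellTiter-Fluor, 1 hr at 37C) taken after 23 hr compound treatment of 3T3 Gli1-Luc cells stimulated with conditioned medium. Cells were seeded at 2,000 per well and pre-incubated 4 hr.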

Assay [16] is described as follows: qHTS assay to identify small molecule agonists of the sonic hedgehog signaling (Shh) pathway (AID 1259368; calls by dose curve;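 also: NIH/3T3-derived 3T3Gli1-Luc cells carrying a stable Gli1-driven firefly luciferase reporter; series mostly up to about 92 µM; nearly all actives have a fitted effect of over 15% in size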). Summed up: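 Stable NIH/3T3 Gli1-Luc reporter clone; 24 hr cpd exposure after a 4 hr settling period; luminescence endpoint.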
Assay [17] can be described thus: qHTS RealTime-Glo MT Cell Viability Assay in HEK293 cells - 8 hour (AID 1224887). Summed up:
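Measured as luminescence from the same continuously cultured HEK293 wells at successive time points (0, 8, 16, 24, 32, 40 h) after compound addition. Reagent present from seeding; dosing at 5 h; incubation 37 C.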

Assay [18] can be described thus: qHTS assay to identify small molecule phospholipidosis (PLD) inducers (AID 1259344; active = well fitted curve in the direction sought with a large enough effect; an effect the other way counts as inactive or inconclusive). The gist of the method: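 Read-out is LipidTOX Red fluorescence (ex 595/em 615) imaged in HepG2 cells after 24 h compound exposure at 37 C, with Hoechst nuclear counterstain (ex 352/em 461) allowing per-cell normalisation.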

Chain of Estrogen receptor (Homo sapiens) (P03372 whole entry, looked up): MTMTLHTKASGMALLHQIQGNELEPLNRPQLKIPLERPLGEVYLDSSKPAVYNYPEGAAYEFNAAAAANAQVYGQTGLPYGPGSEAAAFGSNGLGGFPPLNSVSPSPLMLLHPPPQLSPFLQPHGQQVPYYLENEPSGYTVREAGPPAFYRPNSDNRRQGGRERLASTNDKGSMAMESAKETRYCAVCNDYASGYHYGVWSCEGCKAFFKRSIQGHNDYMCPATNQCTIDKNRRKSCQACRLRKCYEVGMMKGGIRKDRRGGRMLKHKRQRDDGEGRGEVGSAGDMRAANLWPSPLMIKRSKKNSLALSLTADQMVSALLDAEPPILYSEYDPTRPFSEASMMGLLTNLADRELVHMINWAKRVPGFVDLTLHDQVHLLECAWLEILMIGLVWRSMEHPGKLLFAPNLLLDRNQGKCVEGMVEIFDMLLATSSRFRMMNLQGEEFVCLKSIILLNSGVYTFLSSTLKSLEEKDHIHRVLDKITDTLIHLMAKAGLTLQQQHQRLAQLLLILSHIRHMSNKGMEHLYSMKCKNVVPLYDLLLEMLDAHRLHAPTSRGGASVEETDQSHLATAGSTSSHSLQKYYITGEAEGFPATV

`CC(=O)[C@H]1CC[C@H]2[C@@H]3CC=C4C[C@@H](O)CC[C@]4(C)[C@H]3CC[C@]12C`: the Potency result in [1], in assay [2], in assay [3], in [4], in assay [5] and in [6] was “inactive” in each case. Besides, the Potency result in [7], in [8], in assay [9], in assay [10], in assay [11] and in assay [12] was “inactive” in each case. In addition, the Potency entry in [14], in assay [15] and in assay [16] was “inactive” throughout. In addition, the compound was classed as inactive in assay [13].
Take `Nc1cc(Cl)c(N)c(Cl)c1`: the Potency result in assay [1], in assay [2], in assay [3], in assay [4], in assay [6] and in assay [7] was “inactive” each time. Moreover, the Potency entry in assay [8], in assay [10], in assay [11], in assay [12], in assay [14] and in assay [16] was “inactive” throughout. In addition, the result in [13] was inactive.
For the compound `O=C(O)COCCN1CCN(C(c2ccccc2)c2ccc(Cl)cc2)CC1` (centres undefined), the Potency result in assay [1], in assay [2], in assay [3], in assay [4], in assay [17] and in [6] was “inactive” throughout. For the same compound, the Potency entry in [7], in assay [8], in assay [10], in [11], in [18] and in assay [12] was “inactive” each time. Also, the Potency entry in assay [14] and in assay [16] was “inactive” in each case. For the same compound, in [13], the outcome was inactive.
With `Nc1cc([N+](=O)[O-])ccc1C(=O)O`, the Potency result in assay [1], in assay [2], in assay [3], in [4], in assay [5] and in [6] was “inactive” each time. Moreover, the Potency entry in assay [7], in [8], in [9], in assay [10], in assay [11] and in assay [14] was “inactive” in each case. Besides, the Potency entry in assay [15] and in assay [16] was “inactive” throughout. Also, in assay [12], the Potency was 49.5 µM (active) and 27.3 µM (active). Moreover, the outcome in [13] was inactive.
For the compound `OCCNCCO`, the Potency entry in assay [1], in [2], in [3], in [4], in assay [5] and in assay [17] was “inactive” each time. Further, the Potency entry in [6], in [7], in assay [8], in assay [10], in assay [11] and in assay [12] was “inactive” each time. Further, the Potency entry in assay [14] and in [16] was “inactive” each time. In [13], the compound was called inactive.
Turning to `C1COCCN1`, the Potency entry in assay [1], in assay [2], in assay [3], in assay [4], in assay [5] and in assay [17] was “inactive” throughout. Also, the Potency result in assay [6], in [7], in assay [8], in [9], in assay [10] and in assay [11] was “inactive” in each case. The Potency entry in assay [12], in [14], in assay [15] and in assay [16] was “inactive” in each case. The result in [13] was inactive.
Consider `C=C[C@H]1CN2CC[C@H]1C[C@@H]2[C@@H](O)c1ccnc2ccc(OC)cc12`, for which the Potency entry in [1], in assay [2], in assay [3], in assay [4], in assay [6] and in assay [7] was “inactive” in each case. For the same compound, the Potency entry in [8], in assay [10], in assay [18], in [12], in assay [14] and in assay [15] was “inactive” each time. Moreover, in assay [5], the Potency is 48.2 µM (active). Also, the result in assay [13] was inactive.
With `CC/C(=C(/CC)c1ccc(O)cc1)c1ccc(O)cc1`, the Potency result in [1], in [2], in assay [3], in assay [4], in [6] and in [7] was “inactive” throughout. Also, the Potency result in assay [8], in [9], in assay [10], in assay [18] and in assay [14] was “inactive” in each case. For the same compound, in assay [5], the Potency was 12.2 µM (active) and 27.5 µM (active). Moreover, in assay [13], the call was inactive.
